The results in this text go back to PMC5540273 (PLoS ONE, 2017).

Some test systems named below: RIOK1; RIOK2; RIOK3; RIPK1; RIPK2; RIPK4; RIPK5; ROCK1; ROCK2; ROS1.
Conditions in all cases: concentration: 1 μM,replicates: in singlicate; n = 1
Test [1] concerns RPS6KA4(Kin.Dom.1-N-terminal).
For test [2], the system named is RPS6KA4(Kin.Dom.2-C-terminal).
Test [3] relates to RPS6KA5(Kin.Dom.1-N-terminal).
Test [4] relates to RPS6KA5(Kin.Dom.2-C-terminal).
For test [5], the system named is T1, RSK1(Kin.Dom.1-N-terminal).
T1 construct: gene RPS6KA1

In test [6] the test system is T2, RSK1(Kin.Dom.2-C-terminal).
T2 construct: gene RPS6KA1

Test [7] deals with T3, RSK2(Kin.Dom.1-N-terminal).
T3 construct: gene RPS6KA3

Test [8] has as its system T4, RSK2(Kin.Dom.2-C-terminal).
T4 construct: gene RPS6KA3

For test [9], the system named is T5, RSK3(Kin.Dom.1-N-terminal).
T5 construct: gene RPS6KA2

For test [10], the system named is T6, RSK3(Kin.Dom.2-C-terminal).
T6 construct: gene RPS6KA2
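Further: KINOMEscan kinase panel screen.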

Consider `COc1cccc(OC)c1C(=O)Nc1cccc(-c2nn3ccccc3c2-c2ccnc(Nc3cccc(F)c3)n2)c1` [GSK361065], for which the “%Inh” value with RIOK1 worked out at 43%; with RIOK2, 2%; in the test on RIOK3, 19%; in the test with RIPK1, 17%; in the test on RIPK2 it was 38%; in the test with RIPK4, 9%. For the same molecule, the “%Inh” value is listed as 32% with RIPK5; 0% in the test on ROCK1; 14% in the test with ROCK2; 4% with ROS1; 8% in test [1]; 14% in test [2]. Also, the “%Inh” value in test [3] is on record as 0%; in [4], 0%; in test [5] it was 36%; in [6], 0%; in test [7], 0%; in [8], 13%. Also, the “%Inh” value is on record as 6% in [9] and 15% in [10].

For the molecule `COc1ccc(Nc2nccc(N3CCC(NC(=O)c4cccc(C#N)c4)C3)n2)cc1` (centres unmarked) [GSK1379730], the “%Inh” value with RIOK1 is recorded as 34%; with RIOK2, 0%; in the test with RIOK3, 5%; in the test on RIPK1 it was 0%; with RIPK2, 0%; with RIPK4, 0%. The “%Inh” value is listed as 0% with RIPK5; 25% in the test on ROCK1; 14% in the test with ROCK2; 23% with ROS1; 15% in test [1]; 0% in test [2]. The “%Inh” value in test [3] came to 5%; in test [4], 0%; in [5], 0%; in test [6], 0%; in [7] it was 0%; in test [8] it was 18%. Also, the “%Inh” value in test [9] is recorded as 0%; in test [10] it was 2%.

Turning to `Cc1cccc2c(-c3ccncc3)c(-c3ccc(F)cc3)nn12.Cl` [GW461487], the “%Inh” value with RIOK1 turned out to be 0%; in the test with RIOK2, 100%; in the test on RIOK3, 0%; in the test on RIPK1, 0%; in the test on RIPK2 it was 48%; in the test on RIPK4, 0%. The “%Inh” value with RIPK5 stood at 0%; with ROCK1 it was 18%; in the test with ROCK2, 12%; in the test on ROS1, 0%; in [1] it was 0%; in test [2], 0%. The “%Inh” value in test [3] was 0%; in test [4], 6%; in test [5] it was 11%; in [6], 51%; in test [7], 3%; in test [8] it was 32%. Further, the “%Inh” value in test [9] came to 0%; in test [10] it was 19%.

Consider `COC(=O)Nc1nc2cc(Oc3ccc(NC(=O)Nc4cc(C(F)(F)F)ccc4Cl)cc3)ccc2[nH]1.Cl` [GW697465], for which the “%Inh” value with RIOK1 is 0%; with RIOK2, 2%; with RIOK3, 0%; with RIPK1, 41%; in the test with RIPK2, 43%; in the test with RIPK4, 1%. Also, the “%Inh” value in the test on RIPK5 was determined as 0%; with ROCK1 it was 26%; in the test on ROCK2 it was 24%; in the test on ROS1, 42%; in test [1], 0%; in test [2], 0%. The “%Inh” value in test [3] is 14%; in test [4] it was 0%; in test [5] it was 0%; in [6], 0%; in test [7], 0%; in test [8], 10%. In addition, the “%Inh” value is listed as 21% in test [9] and 13% in test [10].

For the molecule `C[C@@H](Oc1cc(-n2cnc3ccc(-c4ccncc4)cc32)sc1C(N)=O)c1ccccc1Cl` [GSK483724], the “%Inh” value was found to be 93% with RIOK1; 70% with RIOK2; 73% in the test on RIOK3; 40% in the test on RIPK1; 26% in the test with RIPK2; 0% in the test with RIPK4. In addition, the “%Inh” value turned out to be 3% in the test with RIPK5; 23% with ROCK1; 19% in the test with ROCK2; 42% in the test on ROS1; 20% in test [1]; 0% in test [2]. Also, the “%Inh” value in [3] amounted to 25%; in test [4] it was 5%; in test [5], 40%; in test [6], 0%; in [7], 34%; in [8] it was 0%. The “%Inh” value in [9] is 39%; in test [10] it was 0%.

In the case of `N#Cc1cccc(C(=O)NC2CCN(c3ccnc(Nc4ccc(F)cc4)n3)C2)c1` (centres unmarked) [GSK1379708], the “%Inh” value worked out at 24% in the test on RIOK1; 0% in the test on RIOK2; 0% in the test on RIOK3; 0% in the test with RIPK1; 0% with RIPK2; 6% in the test with RIPK4. The “%Inh” value in the test with RIPK5 came to 0%; in the test with ROCK1, 0%; with ROCK2, 0%; in the test with ROS1 it was 13%; in [1] it was 0%; in test [2] it was 0%. Further, the “%Inh” value is 0% in [3]; 0% in [4]; 15% in test [5]; 0% in test [6]; 0% in [7]; 0% in [8]. Further, the “%Inh” value in test [9] and in [10] was 0% in each case.

Turning to `CSc1nccc(-c2c(-c3ccc(F)cc3)ncn2CCCN2CCOCC2)n1.Cl` [SB-217146], the “%Inh” value with RIOK1 was 0%; with RIOK2 it was 0%; in the test on RIOK3, 0%; in the test with RIPK1 it was 0%; in the test with RIPK2 it was 0%; in the test on RIPK4, 3%. The “%Inh” value amounted to 33% with RIPK5; 40% in the test with ROCK1; 10% with ROCK2; 0% with ROS1; 27% in [1]; 0% in test [2]. For the same molecule, the “%Inh” value in test [3] is listed as 0%; in [4], 4%; in test [5] it was 3%; in test [6], 17%; in test [7], 46%; in [8] it was 0%. In addition, the “%Inh” value in [9] worked out at 0%; in test [10], 18%.

Regarding `O=c1[nH]cc(-c2ccc(O)cc2)c2sc(-c3ccncc3)cc12` [GSK1033723], the “%Inh” value in the test on RIOK1 is listed as 1%; in the test with RIOK2, 14%; in the test with RIOK3, 6%; in the test on RIPK1, 26%; with RIPK2, 16%; in the test with RIPK4, 0%. Besides, the “%Inh” value was 5% in the test on RIPK5; 10% in the test on ROCK1; 18% in the test with ROCK2; 0% in the test with ROS1; 0% in test [1]; 0% in test [2]. In addition, the “%Inh” value turned out to be 4% in test [3]; 21% in [4]; 10% in test [5]; 0% in [6]; 0% in test [7]; 23% in test [8]. In addition, the “%Inh” value in [9] amounted to 0%; in test [10], 3%.

On to `Cn1ccc2ncnc(Oc3ccc(NC(=O)Nc4cccc(C(F)(F)F)c4)c(F)c3)c21`, for which the “%Inh” value in the test on RIOK1 is reported as 0%; in the test on RIOK2 it was 0%; with RIOK3, 23%; in the test on RIPK1, 23%; in the test with RIPK2 it was 52%; in the test with RIPK4 it was 0%. Further, the “%Inh” value in the test with RIPK5 stood at 0%; in the test with ROCK1 it was 0%; with ROCK2, 0%; with ROS1 it was 53%; in test [1], 37%; in [2], 0%. Further, the “%Inh” value in test [3] is 0%; in test [4], 19%; in test [5], 0%; in test [6], 0%; in test [7], 6%; in [8], 13%. The figures for the “%Inh” value in test [9] and in test [10] were 0% and 22%, respectively.

On to `CC(=O)c1c(-c2ccncc2)[nH]c(-c2ccncc2)c1C` [GW493036], for which the “%Inh” value in the test on RIOK1 came to 17%; in the test with RIOK2, 14%; with RIOK3, 0%; with RIPK1, 0%; in the test with RIPK2 it was 14%; in the test with RIPK4 it was 0%. Also, the “%Inh” value is 0% with RIPK5; 46% in the test on ROCK1; 27% in the test with ROCK2; 0% with ROS1; 34% in test [1]; 0% in [2]. Further, the “%Inh” value came out at 0% in [3]; 61% in test [4]; 26% in test [5]; 0% in test [6]; 0% in test [7]; 0% in [8]. For the same molecule, the “%Inh” value in test [9] was found to be 0%; in test [10], 7%.
